In publication PMC5540273 (PLoS ONE, 2017):

Tested on: T1, MEK5
T1 construct: gene MAP2K5
Conditions: concentration: 1 μM, replicates: in singlicate; n = 1
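Further: KINOMEscan kinase panel screen.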

SMILES | %Inh
CN(c1ccc2c(c1)nc(NCc1ccccc1)n2C)c1ccnc(Nc2ccc(CS(C)(=O)=O)cc2)n1.Cl [GW811603] | 89%
CCOc1nccc(-c2c(-c3ccc(F)cc3)ncn2C2CCNCC2)n1 [SB-249175] | 26%
CC(C)(C)c1ccc(C(=O)Nc2cn3cc(-n4ccnc4)ccc3n2)cc1 | 99%
CNc1nccc(-c2ccc3c(N)n[nH]c3c2)n1 [GSK2206003] | 49%

Tested on: T2, MEK6
T2 construct: gene MAP2K6
Conditions: concentration: 1 μM, replicates: in singlicate; n = 1

SMILES | %Inh
CN1CCN(Cc2ccc(NC(=O)Nc3ccc(N(C)c4ccnc(Nc5ccc(CS(C)(=O)=O)cc5)n4)cc3)cc2)CC1.Cl [GW827654] | 0%
COc1ccc(C)c(Nc2ccnc(Nc3ccc(-c4cnc[nH]4)cc3)n2)c1.Cl [GW784041] | 0%
Cc1ccc(NC(=O)c2ccnc(N3CCCCC3)c2)cc1-c1ccc(C(=O)NCC2CC2)cc1 [GW775610] | 6%
CC(C)NCC(Cc1ccccc1)NC(=O)c1cc(Br)c(-c2ccnc3[nH]ccc23)s1.Cl.Cl (centres unmarked) [GSK1383281] | 79%
N#Cc1cnc2cc(-c3cnc(CNCCN4CCOCC4)s3)ccc2c1Nc1ccc(Oc2ccccc2)cc1 [GW664114] | 0%
O=C1NC(=O)C(c2ccccc2Cl)=C1Nc1cccc(Cl)c1 [SB-342409] | 0%
COc1cc(Nc2ccnc3cc(-c4ccncc4)ccc23)cc(OC)c1OC.Cl [GW494610] | 0%
O=C(Nc1n[nH]c2nc(-c3cccc(O)c3)ccc12)C1CC1 [SB-711805] | 0%
COC(=O)Nc1nc2ccc(Oc3ccc(NC(=O)Nc4cc(C(F)(F)F)ccc4F)cc3)cc2[nH]1.Cl [GW654607] | 7%
Cc1ccc(O)cc1Nc1ccnc2ccc(C(C)(C)C)cc12 [GW856805] | 25%
O=C(Nc1n[nH]c2nc(-c3ccccc3)ccc12)C1CC1 [SB-708999] | 0%
Fc1cc(Cl)ccc1Nc1ccnc2cc(-c3ccc(CN4CCOCC4)o3)ccc12 [GW560109] | 0%
Cc1ccc(Nc2ccnc(Nc3ccc(C)c(F)c3)n2)cc1O.Cl [GW582868] | 0%
COc1ccc(NC(=O)c2ccoc2)cc1-c1ccc(C(=O)NCC2CC2)cc1 [GW810437] | 16%
Cn1cc(-c2cnc(N)c3c(-c4ccc5c(c4)CCN5C(=O)Cc4ccccc4)csc23)cn1 [GSK2593074] | 7%
Cc1ccc(NC(=O)c2ccc(Cl)c(Cl)c2)cc1-c1ccc(C(=O)Nc2ccncc2)cc1 [GSK1398460] | 5%
Cl.O=C(Nc1ccc(Oc2ccc3[nH]c(NC(=O)c4ccco4)nc3c2)cc1)Nc1cc(C(F)(F)F)ccc1F [GW683134] | 0%
Nc1ncc(-c2cn[nH]c2)c2scc(-c3ccc4c(c3)CCN4C(=O)Cc3ccccc3)c12 [GSK2593067] | 0%
O=C(O)C(F)(F)F.O=c1[nH]ccc2nc(N[C@@H]3CCNC3)nc(Nc3ccc4c(c3)S(=O)(=O)CC4)c12 [GSK2181306] | 68%

SMILES | %Inh
COc1ccc(C2=C(Nc3cccc(O)c3)C(=O)NC2=O)cc1 [SB-390766] | 0%
CSc1ccc(NC2=C(c3ccc(Cl)cc3)C(=O)NC2=O)cc1 [SB-317658] | 3%
Cc1cccc(Nc2nc(N[C@H]3CCCC[C@H]3N)ncc2C(N)=O)c1.Cl [GSK986310] | 5%
NCCC(NC(=O)c1cc(Br)c(-c2ccnc3[nH]ccc23)s1)c1ccccc1.O=C(O)C(F)(F)F.O=C(O)C(F)(F)F (centres unmarked) [GSK1307810] | 8%
CN(c1ccc(NC(=O)Nc2cccc(Cl)c2)cc1)c1ccnc(N)n1.Cl [GW830707] | 0%
Fc1cc(Cl)ccc1Nc1ccnc2cc(-c3ccc(CN4CCSCC4)o3)ccc12 [GW560106] | 0%
Cn1cc(-c2ccc3c(c2)CCN3C(=O)Cc2cc(F)cc(F)c2F)c2c(N)ncnc21 [GSK2634140] | 0%
CCn1cnc2c(NCc3ccccc3)ncnc21 [SKF-96418] | 9%
COC(=O)Nc1nc2ccc(Oc3ccc(CC(=O)Nc4cc(C(F)(F)F)ccc4F)cc3)cc2[nH]1 [GW680903] | 0%
Cl.Cl.NCC(NC(=O)c1cc(-c2cccnc2)c(-c2ccnc3[nH]ccc23)s1)c1ccccc1 (centres unmarked) [GSK1323434] | 0%
CN(c1ccc(NC(=O)N2CCN(CCCN3CCOCC3)CC2)cc1)c1ccnc(Nc2ccc(CS(C)(=O)=O)cc2)n1.Cl [GW830899] | 0%
COc1cccc(-c2nc(-c3ccccc3)[nH]c2-c2ccncc2)c1 [SB-610250] | 100%
Cl.Cl.NC(CNC(=O)c1cc(Br)c(-c2ccnc3[nH]ccc23)s1)c1ccccc1 (centres unmarked) [GSK1322949] | 0%
O=C(Nc1n[nH]c2cc(-c3cccs3)ccc12)C1CC1 [SB-731284] | 0%
CN(c1ccc2c(c1)nc(NCc1ccccc1)n2C)c1ccnc(Nc2ccc(CS(C)(=O)=O)cc2)n1.Cl [GW811603] | 0%
CCOc1nccc(-c2c(-c3ccc(F)cc3)ncn2C2CCNCC2)n1 [SB-249175] | 18%
CC(C)(C)c1ccc(C(=O)Nc2cn3cc(-n4ccnc4)ccc3n2)cc1 | 0%
CNc1nccc(-c2ccc3c(N)n[nH]c3c2)n1 [GSK2206003] | 9%
